# Source: PubChem BioAssay
# Activity calls are given as the source filed them.
# Key:
# [1] = binders of probe aFSTL3 on microarray, primary screen, stem cell growth factor project, biochemical, small-molecule microarray, fluorescence 635/667 (AID 1064); conditions: higher = more signal;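 also: measures binding of the biotinylated anti-FSTL3 antibody to printed compounds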
# [2] = binders from COS7 lysate, DM2A8 probe, primary screen, torsin A project, cell lysate, small-molecule microarray, fluorescence 635/667 (AID 1065); conditions: higher = more signal, COS7 lysate expressing mutant human TOR1A
# [3] = binders of probe aFGF2 on microarray, primary screen, stem cell growth factor project, biochemical, small-molecule microarray, fluorescence 635/667 (AID 1067); conditions: higher = more signal;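 also: measures binding of biotinylated aFGF2 protein to printed compounds on slides; z-score merges feature fluorescence and signal-to-noise across triplicate slides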
# [4] = binders of probe aFGF10 on microarray, primary screen, stem cell growth factor project, biochemical, small-molecule microarray, fluorescence 635/667 (AID 1071); conditions: higher = more signal;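 also: score merges 667 nm spot intensity and signal to noise from triplicate slides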
# [5] = target: Neurogenic locus notch homolog protein 2 (Homo sapiens) (UniProt Q04721); experiment: Notch2 binders on small-molecule microarrays, primary screen, biochemical, small-molecule microarray, 635 nm fluorescence, stem cell growth factors (AID 1073); conditions: Notch2 binding, higher = more signal
# [6] = target: Pro-neuregulin-1, membrane-bound isoform (Homo sapiens) (UniProt Q02297); experiment: NRG1 binders on small-molecule microarrays, primary screen, psychiatric disease protein project, biochemical, small-molecule microarray, fluorescence 635/667 (AID 1075); conditions: NRG1 binding, 635 nm fluorescence, higher = more signal;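 also: score combines 667 nm spot fluorescence with signal to noise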
# [7] = test system: Neuregulin-1 EGF-like domain; experiment: binders of neuregulin-1 EGF-like domain, primary screen, biochemical, small-molecule microarray, 635 nm fluorescence (AID 1081); conditions: small-molecule microarray binding, higher = more signal;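 also: binding of the protein to compounds printed on small-molecule microarray slides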
# [8] = FRG1 promoter luciferase signal modulators, primary screen, FRG1 inhibition for FSHD, cell-based, C2C12 myotubes, firefly/Renilla luciferase, luminescence (AID 1084); conditions: higher = more signal, called active from +8 up or from −8 down
# [9] = binders of probe aFST on microarray, primary screen, stem cell growth factor project, biochemical, small-molecule microarray, fluorescence 635/667 (AID 1086); conditions: higher = more signal;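 also: score merges 667 nm fluorescence with signal-to-noise of each printed compound spot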
# [10] = binders of probe aHhip on microarray, primary screen, stem cell growth factor project, biochemical, small-molecule microarray, fluorescence 635/667 (AID 1087); conditions: higher = more signal;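 also: score merges spot fluorescence at 667nm with spot signal to noise ratio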
# [11] = test system: PRMT1 (protein arginine N-methyltransferase 1); experiment: PRMT1 binders on small-molecule microarrays, primary screen, biochemical, small-molecule microarray, 635 nm fluorescence (AID 1088); conditions: small-molecule microarray binding, higher = more signal;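 also: binding of Prmt1 protein to compounds spotted on small-molecule microarray slides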
# [12] = yeast growth modulation, basal conditions, primary screen, YJM789 clinical isolate, OD600, 24 h (AID 1089);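 also: growth of clinical yeast isolate S. cerevisiae YJM 789 seeded 1000 cells per well; test concentration not given here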; conditions: S. cerevisiae YJM789 growth, higher = more signal, called active from +8 up or from −8 down
# [13] = fission yeast growth modulation, primary screen, strain 972, OD600, 24 h, no modulator (AID 1090);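 also: basal condition with compound alone and no growth modifier present; test concentration not given here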; conditions: S. pombe 972 growth, higher = more signal, called active from +8 up or from −8 down
# [14] = S. cerevisiae growth modulation with rapamycin, primary screen, strain BY4716, OD600, 96 h (AID 1091); conditions: higher = more signal, called active from +8 up or from −8 down; also: test concentration not given here
# [15] = target: Torsin-1A-interacting protein 2 (Homo sapiens) (UniProt Q8NFQ8); experiment: LULL1 binders on small-molecule microarray, primary screen, cell lysate, human LULL1 lysate, 635/667 nm fluorescence (AID 1092); conditions: hLULL1 lysate binding, 635 nm fluorescence, higher = more signal;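 also: probe is lysate of COS7 cells overexpressing human LULL1; score merges per-feature 667 nm fluorescence with signal-to-noise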
# [16] = E. coli growth modulation, two-sided OD650, primary screen, E. coli filamentation project, strain DRC41, 24 h (AID 1093); conditions: OD650, 24 h, higher = more signal, called active from +8 up or from −8 down;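 also: MC1000 strain lacking acrAB efflux and sulA so SOS filamentation is blocked; test concentration not given here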
# [17] = small-molecule microarray binders of probe aLefty2, primary screen, biochemical, biotinylated probe, 635/667 nm fluorescence (AID 1094); conditions: higher = more signal;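 also: score merges spot fluorescence near 667 nm with spot signal-to-noise ratio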
# [18] = test system: Noggin (protein binding on small-molecule microarray); experiment: Noggin binders on small-molecule microarray, primary screen, biochemical, 635/667 nm fluorescence (AID 1095); conditions: 635 nm fluorescence, higher = more signal;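 also: score merges 667 nm feature fluorescence with signal to noise over triplicate slides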
# [19] = target: Neurogenic locus notch homolog protein 3 (Homo sapiens) (UniProt Q9UM47); experiment: NOTCH3 binders on small-molecule microarray, primary screen, biochemical, 635/667 nm fluorescence (AID 1096); conditions: NOTCH3 binding, 635 nm fluorescence, higher = more signal
# [20] = small-molecule microarray binders of probe aEGFR, primary screen, biochemical, biotinylated probe, 635/667 nm fluorescence (AID 1097); conditions: higher = more signal;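 also: probe is a biotinylated anti-EGFR antibody binding compounds printed on slides; score combines fluorescence near 667 nm and signal to noise of each spot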
# Sequence of Pro-neuregulin-1, membrane-bound isoform (Homo sapiens) (Q02297 whole entry, looked up, the tested form may be a part, canonical isoform): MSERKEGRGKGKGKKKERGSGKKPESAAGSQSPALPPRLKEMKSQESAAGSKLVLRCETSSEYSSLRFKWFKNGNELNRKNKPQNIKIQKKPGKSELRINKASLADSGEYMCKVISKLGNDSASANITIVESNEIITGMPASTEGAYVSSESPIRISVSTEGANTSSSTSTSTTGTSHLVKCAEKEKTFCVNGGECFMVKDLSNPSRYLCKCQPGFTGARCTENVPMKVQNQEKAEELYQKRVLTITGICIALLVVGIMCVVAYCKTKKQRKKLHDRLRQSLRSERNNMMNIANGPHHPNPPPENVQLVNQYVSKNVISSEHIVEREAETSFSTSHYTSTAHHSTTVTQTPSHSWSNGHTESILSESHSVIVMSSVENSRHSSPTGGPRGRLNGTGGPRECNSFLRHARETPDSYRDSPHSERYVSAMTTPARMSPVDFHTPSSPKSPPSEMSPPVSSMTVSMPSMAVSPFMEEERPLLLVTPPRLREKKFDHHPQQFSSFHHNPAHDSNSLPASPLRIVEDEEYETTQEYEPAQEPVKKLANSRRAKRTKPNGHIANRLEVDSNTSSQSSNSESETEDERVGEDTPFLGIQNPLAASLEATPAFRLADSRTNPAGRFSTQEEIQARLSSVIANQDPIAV
# Sequence of Neurogenic locus notch homolog protein 2 (Homo sapiens) (Q04721 whole entry, looked up, canonical isoform): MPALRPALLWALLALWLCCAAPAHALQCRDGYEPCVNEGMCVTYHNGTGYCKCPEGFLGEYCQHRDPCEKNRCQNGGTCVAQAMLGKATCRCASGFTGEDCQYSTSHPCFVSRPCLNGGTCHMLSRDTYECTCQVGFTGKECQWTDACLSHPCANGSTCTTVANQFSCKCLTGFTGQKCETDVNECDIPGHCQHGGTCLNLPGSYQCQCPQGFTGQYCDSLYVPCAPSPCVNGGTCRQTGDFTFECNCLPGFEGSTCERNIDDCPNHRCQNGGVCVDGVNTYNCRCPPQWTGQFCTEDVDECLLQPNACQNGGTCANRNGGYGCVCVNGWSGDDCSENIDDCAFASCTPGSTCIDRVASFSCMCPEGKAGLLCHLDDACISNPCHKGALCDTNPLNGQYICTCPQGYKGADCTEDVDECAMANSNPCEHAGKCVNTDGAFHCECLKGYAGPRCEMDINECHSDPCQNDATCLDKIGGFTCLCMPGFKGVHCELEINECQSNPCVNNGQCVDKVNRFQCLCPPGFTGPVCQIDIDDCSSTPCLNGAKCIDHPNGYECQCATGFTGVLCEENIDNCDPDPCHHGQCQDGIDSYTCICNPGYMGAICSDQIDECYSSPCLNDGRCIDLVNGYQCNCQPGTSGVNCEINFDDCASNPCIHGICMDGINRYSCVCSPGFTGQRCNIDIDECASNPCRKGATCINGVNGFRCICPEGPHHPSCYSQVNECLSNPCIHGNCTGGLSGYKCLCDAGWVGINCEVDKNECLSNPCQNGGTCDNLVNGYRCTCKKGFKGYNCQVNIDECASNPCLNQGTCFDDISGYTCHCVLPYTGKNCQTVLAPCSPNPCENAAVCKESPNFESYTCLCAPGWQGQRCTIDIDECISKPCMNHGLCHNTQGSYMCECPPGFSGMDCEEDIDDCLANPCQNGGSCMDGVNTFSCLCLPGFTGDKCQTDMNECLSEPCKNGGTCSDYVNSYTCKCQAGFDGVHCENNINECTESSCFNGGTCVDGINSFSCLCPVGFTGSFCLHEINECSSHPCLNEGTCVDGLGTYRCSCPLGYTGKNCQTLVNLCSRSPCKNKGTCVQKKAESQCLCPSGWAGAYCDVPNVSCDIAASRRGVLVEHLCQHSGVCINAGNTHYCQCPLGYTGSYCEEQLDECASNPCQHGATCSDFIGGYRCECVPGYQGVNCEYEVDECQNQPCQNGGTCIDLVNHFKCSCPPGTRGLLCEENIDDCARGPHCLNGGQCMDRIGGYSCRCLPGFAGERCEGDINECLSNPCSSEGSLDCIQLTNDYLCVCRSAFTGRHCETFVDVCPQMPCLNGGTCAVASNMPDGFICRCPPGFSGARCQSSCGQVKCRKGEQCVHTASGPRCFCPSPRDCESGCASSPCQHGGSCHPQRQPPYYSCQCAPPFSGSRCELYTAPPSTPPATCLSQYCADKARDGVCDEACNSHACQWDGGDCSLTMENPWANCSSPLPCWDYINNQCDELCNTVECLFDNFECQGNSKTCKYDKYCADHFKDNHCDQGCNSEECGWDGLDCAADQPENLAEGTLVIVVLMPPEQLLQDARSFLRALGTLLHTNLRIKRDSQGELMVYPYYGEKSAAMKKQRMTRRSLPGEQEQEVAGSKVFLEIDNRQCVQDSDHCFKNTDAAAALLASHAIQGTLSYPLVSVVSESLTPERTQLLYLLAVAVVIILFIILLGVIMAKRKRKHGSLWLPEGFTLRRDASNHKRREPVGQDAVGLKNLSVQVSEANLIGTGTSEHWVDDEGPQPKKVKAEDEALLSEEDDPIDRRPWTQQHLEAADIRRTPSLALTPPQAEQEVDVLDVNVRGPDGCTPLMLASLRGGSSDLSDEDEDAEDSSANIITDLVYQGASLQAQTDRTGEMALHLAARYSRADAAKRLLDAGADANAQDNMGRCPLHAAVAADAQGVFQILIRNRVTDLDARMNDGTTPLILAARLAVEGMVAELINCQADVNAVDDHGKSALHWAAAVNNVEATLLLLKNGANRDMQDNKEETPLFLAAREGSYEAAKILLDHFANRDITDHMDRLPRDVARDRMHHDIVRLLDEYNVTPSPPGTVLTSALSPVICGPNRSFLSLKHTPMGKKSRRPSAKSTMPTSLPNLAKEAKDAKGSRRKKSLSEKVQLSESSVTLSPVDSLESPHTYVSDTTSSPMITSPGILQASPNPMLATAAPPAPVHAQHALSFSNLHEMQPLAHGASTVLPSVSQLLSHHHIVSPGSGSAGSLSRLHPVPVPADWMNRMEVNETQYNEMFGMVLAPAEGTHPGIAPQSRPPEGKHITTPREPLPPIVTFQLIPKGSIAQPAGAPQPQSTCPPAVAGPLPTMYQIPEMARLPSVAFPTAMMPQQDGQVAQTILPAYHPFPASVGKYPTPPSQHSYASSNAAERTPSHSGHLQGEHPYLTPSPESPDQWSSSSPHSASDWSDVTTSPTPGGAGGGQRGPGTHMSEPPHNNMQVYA
# Sequence of Torsin-1A-interacting protein 2 (Homo sapiens) (Q8NFQ8 whole entry, looked up): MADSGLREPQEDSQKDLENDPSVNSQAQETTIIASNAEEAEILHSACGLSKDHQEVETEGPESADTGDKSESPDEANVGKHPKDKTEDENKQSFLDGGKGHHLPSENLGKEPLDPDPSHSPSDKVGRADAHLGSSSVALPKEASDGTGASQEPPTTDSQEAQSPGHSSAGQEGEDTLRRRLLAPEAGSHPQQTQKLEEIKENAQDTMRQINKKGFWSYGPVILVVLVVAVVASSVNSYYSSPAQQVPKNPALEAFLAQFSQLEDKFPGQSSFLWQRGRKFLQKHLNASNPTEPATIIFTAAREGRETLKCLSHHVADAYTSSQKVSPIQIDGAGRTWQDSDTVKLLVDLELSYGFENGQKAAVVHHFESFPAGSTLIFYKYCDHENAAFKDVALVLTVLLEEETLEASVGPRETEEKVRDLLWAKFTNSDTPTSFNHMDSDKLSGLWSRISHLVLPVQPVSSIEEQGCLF
Compound,composite z-score [1],composite z-score [2],composite z-score [3],composite z-score [4],composite z-score [5],composite z-score [6],composite z-score [7],z-score [8],composite z-score [9],composite z-score [10],composite z-score [11],z-score [12],z-score [13],z-score [14],composite z-score [15],z-score [16],composite z-score [17],composite z-score [18],composite z-score [19],composite z-score [20]
CC[C@@H]1[C@H]2C3C(=O)N(CC)C(=O)C3CC(=O)[C@H]2[C@H](c2ccc(C)cc2)N1S(=O)(=O)c1ccc(C)cc1 (stereo not given in full),-0.0209,0.172,-0.0878,0.457,1.44,0.519,0.57,-0.319 (inactive),0.84,-0.0296,1.09,0.0287 (inactive),1.15 (inactive),1.6 (inactive),2.75,-0.243 (inactive),-0.203,0.712,1.12,-0.0353
C=C(CCCC)C(=O)CC[C@@H](OC(=O)c1cccnc1)c1ccccc1OCCO,0.0165,0.77,-0.0878,0.0032,-0.872,-0.413,-0.0199,-0.449 (inactive),-0.604,-0.0994,1.31,-0.765 (inactive),-1.37 (inactive),-0.24 (inactive),0.178,0.22 (inactive),0.0166,0.836,0.144,-0.0565
COc1ccc([Si](C)(C)[C@@H]2[C@@H](CCO)O[C@]3(C(=O)N(Cc4cccc(N5C(=O)c6cccc7cccc5c67)c4)c4ccccc43)[C@H]2C)cc1,0.385,-0.106,-0.156,0.691,-0.314,0.779,0.966,-0.34 (inactive),-0.0576,-0.236,1.22,2.2 (inactive),2.22 (inactive),38.9 (active),1.24,0.399 (inactive),-0.0931,-0.25,0.267,-0.221
CC(C)CCC[C@@H](C)[C@H]1CC[C@@]2(C)C3=C(CC[C@]12C)[C@@]1(C)CC[C@H](OC(=O)c2ccc(Br)cc2)C(C)(C)C1CC3 (stereo not given in full),-0.571,0.193,-0.128,0.541,0.5,0.0933,0.439,-0.879 (inactive),0.0941,-0.126,0.739,-1.15 (inactive),-1.28 (inactive),-0.346 (inactive),0.172,2.77 (inactive),-0.0542,0.326,0.888,-0.0333
COc1cc(CO)cc(I)c1O[C@H]1C=C(C(=O)NCCO)C[C@@H](N(CC2CCCCC2)C(=O)c2ccc(C(F)(F)F)cc2)[C@@H]1O,-0.356,0.0668,-0.101,0.268,0.546,0.115,1.02,-1.85 (inactive),0.0701,0.12,1.23,0.0635 (inactive),-0.169 (inactive),-0.0789 (inactive),1.89,1.78 (inactive),-0.166,0.586,0.937,-0.0828
COc1ccc([Si](C)(C)[C@@H]2[C@@H](CC(=O)N3CCC[C@H]3CO)O[C@]3(C(=O)N(Cc4ccc(N5C(=O)c6cccc7cccc5c67)cc4)c4ccccc43)[C@H]2C)cc1,-0.629,0.847,-0.0563,0.995,0.733,1.5,0.976,-1.5 (inactive),0.622,-0.216,1.54,0.035 (inactive),0.378 (inactive),0.922 (inactive),3.07,1.84 (inactive),-0.238,1.41,1.08,-0.129
COC(=O)[C@@]1(Cc2ccc(F)cc2)[C@H]2c3cc(C(=O)N4CCCC4)n(CCF)c3C[C@H]2CN1C(=O)c1ccccc1,0.999,1.52,0.856,1.1,1.55,1.65,1.29,-0.533 (inactive),2.81,2.09,-0.195,-0.496 (inactive),-0.202 (inactive),-0.0254 (inactive),3.13,0.164 (inactive),1.49,-0.258,1.13,0.879
COCCCNC(=O)[C@]1(Cc2ccccc2CN=[N+]=[N-])N=C(c2ccc(OCCCO)cc2)O[C@@H]1c1ccccc1,-0.254,1.19,0.0788,0.627,1.09,0.969,1.12,-3.73 (inactive),1.03,-0.0645,0.972,-0.212 (inactive),-0.0448 (inactive),30.9 (active),2.67,1.01 (inactive),-0.0819,0.348,0.599,0.0316
CON(C)C(=O)C=C1C[C@@H](c2cccc(Cl)c2)O[C@@H](c2cccc(Cl)c2)O1,-0.0715,1.03,0.0168,-0.0102,-0.0986,1,0.524,-1.83 (inactive),-0.0994,-0.0645,0.945,0.37 (inactive),-0.873 (inactive),6.28 (inactive),0.989,-0.168 (inactive),-0.0309,0.407,0.121,-0.0769
CC(C)N1C(=O)[C@@]2(c3ccc([N+](=O)[O-])cc3)CC(=O)N(C3CCCCC3)[C@@H]2c2ccc(CO)cc21,-0.437,0.0633,-0.151,-0.0689,-0.465,-0.299,0.209,1.25 (inactive),-0.293,-0.118,1.27,-1.78 (inactive),0.353 (inactive),-2.19 (inactive),0.198,-1.43 (inactive),-0.103,0.622,-0.509,-0.0565
